This is one part of a sample in which hits are shown more often than they occur.
CHX counter: counter-screen hit for Shiga toxin inhibitors, cycloheximide; max response, %; 300,000 tested, 12% active; cell reporter, cycloheximide protein synthesis inhibition counterscreen; in the data active = max response mostly above about 13%, no sharp cut-off; inactive = mostly below about 14%; also: read at 38.3 µM for the half of the compounds with a filed dose; 0% is about no effect
VACV Venus inh: vaccinia inhibition (Venus reporter) | 330,000 tested, 0.46% active | Vaccinia virus Venus reporter expression, fluorescence | Potency, µM (titrated, usually from 36.5 µM), for inactives: at the top dose activity change, negative = inhibition, hits mostly inhibitors; calls by dose curve; tested in A549 cells; also: potency is read from the fitted curve at half-maximal effect; % is scaled to controls: 0 for no effect and ±100 for the full control effect; nearly all actives have a fitted effect of over 30% in size
Marburg entry inh: inhibitors of Marburg virus binding or cell entry | Marburg virus pseudotyped entry inhibition, cell reporter | 300,000 tested, 1.8% active | AID 540276 | Potency, µM (titrated, usually from 37.8 µM), inactives show top-dose activity change, negative = inhibition, actives largely listed as inhibitors; calls by dose curve; tested in HEK293 cells; also: potency is read from the fitted curve at half-maximal effect; % is scaled to controls: 0 for no effect and ±100 for the full control effect
Lassa entry inh: Lassa virus entry inhibition. Potency, µM (top dose mostly 37.9 µM), without a hit: at the top dose activity change, negative = inhibition, usual class: inhibitors. Lassa virus pseudotype entry inhibition, cell reporter. AID 540256. 300,000 tested, 1.2% active; calls by dose curve; tested in HEK293 cells; also: potency is read from the fitted curve at half-maximal effect; % is scaled to controls: 0 for no effect and ±100 for the full control effect; nearly all actives have a fitted effect of over 50% in size
Shiga inhibitor: inhibitors of Shiga toxin in Vero cells; Vero cells, Shiga toxin protein synthesis inhibition reporter; inhibition, % at 38.7 µM; 290,000 tested, 9.2% active; in the data active = inhibition mostly above about 28%, no sharp cut-off; inactive = mostly below about 43%; also: 0% is about no effect
Vaccinia mCherry: inhibitors of vaccinia virus infection (mCherry reporter signal). Vaccinia virus mCherry reporter infection, fluorescence. Potency, µM (highest dose often 36.5 µM), for the others: at the top dose activity change, negative = inhibition, hits mostly inhibitors. 310,000 tested, 0.63% active. AID 720579; calls by dose curve; tested in A549 cells; also: potency is read from the fitted curve at half-maximal effect; % is scaled to controls: 0 for no effect and ±100 for the full control effect; nearly all actives have a fitted effect of over 35% in size
The depositor's hits bear a star; i = inactive; ? = inconclusive; / = no result shown; ! = not confirmed by another sample; [ ] = dose if it differs, or a comment.

SMILES | CHX counter | VACV Venus inh | Marburg entry inh | Lassa entry inh | Shiga inhibitor | Vaccinia mCherry
Cc1cccc(C(=O)NNC(=O)c2ccco2)c1O | / | -18% | 1%[46.1 µM] | 2%[46.1 µM] | / | ?
Cn1nc(-c2ccccc2F)c2cc(C(=O)Nc3ccc4c(c3)OCCO4)sc21 | 15 | ? | ? | ? | 16 | -23%
COc1cccc2c1C(=O)c1c(O)c3c(c(O)c1C2=O)CC(O)(C(C)=O)CC3OC1CC(O)C(O)C(C)O1 (stereo not given) | / | i | 1.4µM* | ? | / | 281%
CC(C)CC(=NNC(=O)c1ccncc1)c1cc(Cl)ccc1O | / | ? | ? | 3.2µM* | / | 5.6µM*
C=CCNC(=O)/C(C#N)=C/c1ccc(OS(=O)(=O)c2ccc(C)cc2)c(OC)c1 | 1 | -14% | ? | 13µM* | 21 | -16%
CN1C(=O)Cc2cc(S(=O)(=O)NCc3ccc(Cl)cc3)ccc21 | / | 2% | / | 7%[46.1 µM] | / | -2%
O=[N+]([O-])c1ccc(/C=C/c2ccc3cccc(O)c3n2)cc1 | 60* | / | / | / | 98* | /
COc1ccc(C2CC(c3ccccc3)=NN2C(=O)CN2N=NC3C(=O)N(c4cccc(F)c4)C(=O)C32)cc1 (stereo not given) | 11* | -8% | -44% | 4% | -9 | i
COc1ccc(CNC(=O)[C@@H]2CCCN2C(=O)[C@@H]2Cc3ccccc3CN2C(=O)OC(C)(C)C)cc1 | 2 | -10% | -8%[46.1 µM] | 10%[46.1 µM] | 10 | i
CCOC(=O)c1cnn(Cc2ccc(C)cc2)c1N | 11 | -18% | ? | 2%[46.1 µM] | 34 | -18%
Cc1ccc2[nH]c(=O)c3cc(C(=O)N(C)c4ccccc4C)sc3c2c1 | -1 | / | / | / | -2 | /
C/C(=N\Nc1cccc2ccccc12)c1c(O)n(Cc2ccccc2)c(=O)[nH]c1=O | 1 | 0% | ? | 5% | -4 | -12%
CCS(=O)(=O)n1nc(-c2ccccc2)nc1N | -2 | -1% | 2% | 4% | -2 | -19%
CCOC(=O)Nc1c[n+](N2CCOCC2)no1 | / | / | 1% | / | / | /
O=C(/C=C/Nc1ccc(F)c(Cl)c1)c1ccco1 | 68* | ? | ? | 20% | 142* | /
O=[N+]([O-])c1ccc(N/N=C2\CC3CC=CC23)c([N+](=O)[O-])c1 (stereo not given) | 5 | 2% | 0%[46.1 µM] | -16% | 44 | -1%
COc1ccc(C(NC(=O)c2c(F)c(F)c(F)c(F)c2F)c2ccccc2)cc1 (stereo not given) | -5 | ? | ? | 22µM* | -9 | ?
COc1cc(/C=N/NC(=O)c2csc3c2CCCC3)ccc1OCCN1CCOCC1 | 26* | / | / | / | 26 | /
Cn1c(C(=O)N2CCCC(C(=O)NCCCSC3CCCCC3)C2)cc2sccc21 (stereo not given) | -4 | ? | ? | 13µM* | -3 | -28%
CC1=NN(C(=O)c2csc(C)c2)C(O)(C(F)(F)F)C1 (stereo not given) | 28 | -16% | 13% | 11% | 33 | i
CCOC(=O)Nc1ccc2c(c1)OCO2 | 45* | / | 13% | -9% | 66 | /
CCOc1ccc(N(C)S(=O)(=O)c2ccc(C)c(C(=O)OCC(=O)c3c[nH]c4ccccc34)c2)cc1 | 0 | -19% | 1.4µM* | 7% | 3 | i
CN1CCCc2ccccc21 | / | -6% | / | / | / | -6%
O=C(NCc1ccc(Cl)cc1)c1ncn[nH]1 | -1 | -3% | -21%[46.1 µM] | 6%[46.1 µM] | -15 | -26%
O=c1[nH]c(CSc2ccccn2)nc2c1cnn2-c1ccccc1 | 15 | -12% | 20% | 1% | 31* | i
SMILES | CHX counter | VACV Venus inh | Marburg entry inh | Lassa entry inh | Shiga inhibitor | Vaccinia mCherry
Cn1c(=NC(=O)c2ccc(S(=O)(=O)N3CCCc4ccccc43)cc2)sc2cc(S(C)(=O)=O)ccc21 | -4 | -9% | 4% | 3% | 0 | -2%
CCCCN1C(=S)NC[C@@H]1Cc1cccc2ccccc12 | 18* | -6% | / | / | 60* | ?
COc1ccc(C(=O)NC(=S)NC(C)c2ccccc2)cc1 (stereo not given) | / | -3% | 3%[46.1 µM] | ? | / | -9%
CCOC(=O)c1sc(NC(=O)c2c(-c3ccccc3)c(-c3ccccc3)nn(C)c2=O)nc1C | / | -6% | ? | 15%[46.1 µM] | / | 8%
COc1cc(O)c(C(CC(=O)N2CCCCC2)c2cc(OC)c(OC)c(OC)c2)c(OC)c1 (stereo not given) | 47*! | -11% | / | / | 81*! | -17%
Cc1ccc(NC(=O)CSCC(=O)N=c2sccn2C)cc1 | / | -10% | -11% | 9% | / | -13%
COc1ccc(-c2nnc(-c3cccnc3)o2)cc1 | 28* | / | -3% | -19% | 62* | /

Screening results: PubChem, National Center for Advancing Translational Sciences (NCATS)
